Sampled rows, rich in hits. Any-hit rate of the full collection: about 12%.
L3MBTL1 inh – qHTS Assay for the Inhibitors of L3MBTL1. Lethal(3)malignant brain tumor-like protein 1 (Homo sapiens), Q9Y468. AlphaScreen L3MBTL1–H3K9me1 peptide binding. AID 485360, 2010. 230,000 tested, 0.66% active. Potency, µM (titrated, usually from 57.1 µM), inactives show at the highest dose activity, negative = inhibition, usual class: inhibitors; note: % is set by controls: 0 for no effect and ±100 for the full control effect; nearly all actives have a fitted effect of over 60% in size
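Displacement of a biotinylated histone H3(1-15) peptide monomethylated at Lys9 (75 nM) from L3MBTL1 (50 nM) was measured by AlphaScreen after a 30 min room-temperature compound incubation; cefsulodin titration served as intraplate control.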
Sfp inh – qHTS Assay for Inhibitors of Bacillus subtilis Sfp phosphopantetheinyl transferase (PPTase) | 310,000 tested, 3.5% active | Biochemical Sfp PPTase activity, qHTS | Potency, µM, for inactives: largest response in the series, negative = inhibition, most hits filed as inhibitors | 4'-phosphopantetheinyl transferase ffp (Bacillus subtilis), Q9F4F7 | AID 1490, 2009;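 note: the enzyme is Sfp with the accession as filed and its product quenches rhodamine fluorescence; 0% = enzyme reaction without inhibitor and -100% = no enzyme wells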
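Step 1, compound plus 15 nM Sfp-PPTase, 15 min, room temperature. Step 2, add rhodamine-CoA (5 uM) and BHQ-2-YbbR (12.5 uM). Step 3, read 525/598 nm fluorescence at 0 and 30 min.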
BAZ2B inh – qHTS Assay for Inhibitors of BAZ2B | AlphaScreen BAZ2B-H3K14Ac peptide displacement | Potency, µM (titrated, usually from 114 µM), without a hit: top-dose activity change, negative = inhibition, actives largely listed as inhibitors | 360,000 tested, 4.4% active | Bromodomain adjacent to zinc finger domain protein 2B (Homo sapiens), Q9UIF8; note: % is set by controls: 0 for no effect and ±100 for the full control effect; nearly all actives have a fitted effect of over 60% in size
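AlphaScreen displacement: compounds (up to 110uM) incubated 30 min at room temperature with a preformed 50 nM BAZ2B/50 nM biotinylated H3K14Ac peptide complex in PBS pH 7.4 with Tween-20. Donor and acceptor beads at 10 ug/mL final added, 20 min light-protected before reading.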
G9a inh – qHTS Assay for Inhibitors of Histone Lysine Methyltransferase G9a; G9a H3K9 monomethylation, AlphaScreen, 2 h; Potency, µM (top dose mostly 102 µM), for the others: at the top dose activity, negative = inhibition, most hits filed as inhibitors; 350,000 tested, 8.8% active; note: % is set by controls: 0 for no effect and ±100 for the full control effect; nearly all actives have a fitted effect of over 75% in size
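AlphaScreen detection with an anti-monomethyl H3K9 antibody quantified product after a 2 h room-temperature reaction containing 500 nM biotinylated H3K9 peptide, 20 µM SAM and 20 nM enzyme, which had been preincubated 15 min with compound.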
JMJD2A Tudor inh – qHTS Assay for Inhibitors of JMJD2A-Tudor Domain. AID 504339, 2011. 390,000 tested, 4.4% active. Potency, µM (doses to about 114 µM), for inactives: at the highest dose activity change, negative = inhibition, hits mostly inhibitors. AlphaScreen JMJD2A-Tudor / H3K4me3 peptide binding; note: % is set by controls: 0 for no effect and ±100 for the full control effect; nearly all actives have a fitted effect of over 50% in size
HP1b chromo inh – HTS for Inhibitors of HP1-beta Chromodomain Interactions with Methylated Histone Tails; Chromobox protein homolog 1 (Homo sapiens), P83916; AlphaScreen HP1-beta / biotin-H3K9me3 peptide binding; Potency, µM (highest dose often 114 µM), for the others: top-dose activity change, negative = inhibition, hits mostly inhibitors; 390,000 tested, 0.56% active; AID 540317, 2011; note: nearly all actives have a fitted effect of over 70% in size
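HP1-beta protein (50 nM final) preincubated 30 min at room temperature with biotinylated H3(1-18)K9me3 peptide (50 nM) in PBS pH 7.4, 0.01% Tween-20, then compound added for 30 min. AlphaScreen streptavidin donor/nickel chelate acceptor beads (10 ug/mL final), 30 min dark, luminescence read.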
Starred values were filed as active, the others as inactive; ? = inconclusive; / = not tested or not shown; [ ] = remark or other dose. Calls come from the whole dose curve; as a rule, active = well fitted curve in the direction sought with a large enough effect; inconclusive = small, poorly fitted or top-dose-only effect, or another doubt; inactive = no such curve, though single readings can be large; an effect the other way counts as inactive or inconclusive. Potency is the fitted concentration of half-maximal effect.

SMILES | L3MBTL1 inh | Sfp inh | BAZ2B inh | G9a inh | JMJD2A Tudor inh | HP1b chromo inh
Cc1cccc(-c2nc(CN3CCCC(C(=O)NCCc4ccc(Cl)cc4)C3)c(C)o2)c1 (stereo not given) | / | / | 56µM* | ? | ? | 14%
Cc1ccc(/C=C/C(=O)Nc2nnc(C)s2)o1 | -12% | -10% | 1% | -8%[59 µM] | -4% | 13%
CCC1CN(C(=O)Nc2cc(Cl)ccc2C(=O)OC)c2ccccc2S1 (stereo not given) | / | / | -5% | -16%[59 µM] | -10% | 59%
Cc1onc(-c2ccccc2Cl)c1C(=O)NC(=S)Nc1ccccc1C(N)=O | -1% | 50µM* | -4% | ? | -14% | -12%
C/C(=N\OCc1nc2ccccc2c(=O)n1/N=C/c1cc(C)cc([N+](=O)[O-])c1O)c1ccccc1 | ? | -23% | 7.9µM* | / | -4% | 33%
COc1ccc(OC)c(CNC(=O)c2ccc(-c3nc(CSc4ccccc4)c(C)o3)cc2)c1 | / | / | ? | -40%[59 µM] | -21% | 9%
Cc1ccc(C(=O)Nn2c(O)c(C=C3N=c4ccccc4=N3)sc2=S)cc1 | 0% | 50µM* | -6% | 7%[59 µM] | -26% | 16%
Cc1ccc(N=Cc2c(O)c3ccccc3oc2=O)cc1F | / | 8% | -16% | 35µM* | -10% | 22%
COc1cccc([C@@H]2Oc3ccc(OC)cc3[C@H](O)[C@H]2O)c1 | / | -7% | / | / | / | /
CCOC(=O)C1=C(CS(=O)(=O)c2ccc(C(C)(C)C)cc2)NC(=O)NC1c1cccc(OC)c1 (stereo not given) | / | / | 0% | ? | -16% | 30%
COc1ccc(S(=O)(=O)Nc2nc3c(s2)C(=O)CC(C)(C)C3)cc1 | / | 16% | 22% | -30%[59 µM] | -6% | 15%
O=S(=O)(Nc1nnc(C2CC2)s1)c1ccccc1 | / | -20% | -13% | 50µM* | -2% | 48%
COc1ccc(Cl)cc1NC(=O)CN(C)Cc1cccs1 | / | -10% | 41% | 59% | 87% | 86%
CCn1c(SCC(=O)N(C)c2c(N)n(Cc3ccccc3)c(=O)[nH]c2=O)nc2ccccc21 | 11% | 28µM* | 2% | / | -3% | -20%
CCOC(=O)C1=C(O)/C(=C/c2cc(OC)c(O)c(OC)c2)SC1=Nc1ccc(OC)cc1 | -6% | -24% | -34% | 8.9µM* | -21% | 9%
CN(CC(=O)Nc1ccc(Cl)c(C(F)(F)F)c1)C(=O)c1cc(-c2ccncc2)nc2ccccc12 | -4% | / | -24% | 17%[2.33 µM] | ? | -2%
CCOc1ccccc1OCCN1CCCC1 | 1% | 12% | -26% | 79µM* | 20µM* | -17%
NC(=O)c1ccc(N=C2C(=O)Nc3ccc([N+](=O)[O-])cc32)cc1 | ? | -10% | -24% | / | -16% | 12%
Cc1ccc(/C=N/NC(=O)c2cc(-c3ccccc3)nc3ccccc23)o1 | / | 50µM* | ? | 2%[0.0925 µM] | ? | 13%
COc1ccc(Cc2nnc(NC(=O)c3c(-c4ccccc4)noc3C)s2)cc1OC | 12% | -22% | -7% | 40µM* | / | /
Cn1cc(-c2cc3n(n2)CCC(=O)N3CC(=O)NCc2ccc(Cl)cc2)c2ccccc21 | / | / | -5% | 8%[59 µM] | -20% | 7%[57 µM]
O=C(COc1ccc(Br)cc1)Nc1ccncc1 | / | 16% | 7% | 23% | -2% | 35%
CCN1CCc2c(sc(NC(=O)Cc3ccccc3)c2C(N)=O)C1 | 43% | 4% | 33% | / | -10% | 7%
O=C(O)CCc1ccc(-c2cccs2)n1NC(=O)c1ccco1 | / | 16% | -33% | -20%[59 µM] | -20% | 17%
O=S(=O)(c1cccc(C(F)(F)F)c1)N1CCN(C(=S)NCc2ccco2)CC1 | -5% | 71µM* | -30% | ? | -19% | -12%
SMILES | L3MBTL1 inh | Sfp inh | BAZ2B inh | G9a inh | JMJD2A Tudor inh | HP1b chromo inh
Cc1ccc(/C=C2/NC(=O)N(Cc3ccc(Br)cc3)C2=O)o1 | 3% | 3.2µM* | -13% | 32µM* | 50µM* | -2%
Cc1sc2nc3c(SC(C)C(=O)O)cc(C(=O)c4ccccc4O)cn3c(=O)c2c1C (stereo not given) | -4% | 50µM* | ? | 50µM* | -32% | -13%
C=CCn1c(SCC(C)=O)nc2scc(-c3ccco3)c2c1=O | / | 7.1µM* | 45µM* | 7.9µM* | 50µM* | ?
COc1ccc(-c2nc3sc(CCNC(=O)C(=O)Nc4ccc(C)c(C)c4)c(C)n3n2)cc1 | / | / | -14% | -4%[59 µM] | -16% | 24%
COc1ccccc1NC(=O)C1CCN(S(=O)(=O)c2cn(C)cn2)CC1 | / | / | -17% | -40%[59 µM] | -17% | -20%
CCC(CO)n1c(=S)[nH]c2cc(OC)c(OC)cc2c1=O (stereo not given) | / | -30% | -17% | 18µM* | 25µM* | 38%
CCN1C(=NCCOC)N[C@@H](CCc2ccccc2)[C@H](C(=O)OC)[C@H]1C | 11% | 19% | 4% | 2%[12.7 µM] | 40µM* | 15%
CCOC(=O)CN1NC2(CCC(C(C)(C)C)CC2)NC1=S (stereo not given) | -4% | 22µM* | ? | 14%[12.7 µM] | 40µM* | 32%
CCC(C)NC(=O)NC(=O)CSc1nnc(-c2ccccc2F)n1C1CC1 (stereo not given) | / | 5% | 3% | 35µM* | -3% | 44%
Cn1c(C2CCCN2C(=O)OC(C)(C)C)n[nH]c1=S (stereo not given) | -4% | ? | -7% | 22µM* | 45µM* | 7%
CCCCNc1cc(N2CCN(C3CCCCC3)CC2)c2noc3c2c1C(=O)c1ccccc1-3 | / | / | 5µM* | ? | ? | -22%
CC(C)CCNC(=O)c1ccc(Cn2c(=O)c3cccn3c3cccnc32)cc1 | / | / | ? | -6%[59 µM] | -10% | 11%
COCCNC(=O)c1cc2nc(-c3ccccc3)cc(C)n2n1 | -1% | 13% | 0% | 1% | -10% | 16%
CCOc1ccc(CCNS(=O)(=O)c2cc(Br)cc3c2N(C(C)=O)CC3)cc1OCC | / | / | 0% | -42%[59 µM] | -25% | 7%
O=C(NCCSc1c[nH]c2ccccc12)c1ccccc1Cl | / | / | -17% | -43%[59 µM] | -22% | 21%
